Laboratory results taken from the supplement of paper PMC9694430.
Counter-ions that a name gives are not always drawn.

What was measured:
Test in all cases: thermal shift delta Tm vs DMSO control; higher = stronger stabilization (binding)
Conditions in all cases: 12.5 µM; protein concentration 2 µM
[1] = system: LOC_OS01G01410-cb001
How it was run: (§1)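 Heating from 25°C to 95°C at 0.05°C/s, fluorescence was recorded for 19.5 μl wells of 2 μM E. coli-expressed, purified rice kinase domain in 100 mM potassium phosphate pH 7.5, 150 mM NaCl, 10% glycerol and 5 × SYPRO Orange with compound in DMSO. Boltzmann fits gave melting temperatures for this differential scanning fluorimetry assay. The shift reported is the mean of three replicates against the DMSO-only protein.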

[2] = system: LOC_OS01G02750-cb003
How it was run: as §1

[3] = system: LOC_OS01G10900-cb004
How it was run: as §1

[4] = system: LOC_OS01G13800-cb001
How it was run: as §1

[5] = system: LOC_OS01G14860-cb001
How it was run: as §1

[6] = system: LOC_OS01G21960-cb002
How it was run: as §1

[7] = system: LOC_OS01G39600-cb002
How it was run: as §1

[8] = system: LOC_OS01G48390-cb002
How it was run: as §1

[9] = system: LOC_OS01G51400-cb002
How it was run: as §1

[10] = system: T1, LOC_OS01G52050-cb004
T1 sequence (whole entry): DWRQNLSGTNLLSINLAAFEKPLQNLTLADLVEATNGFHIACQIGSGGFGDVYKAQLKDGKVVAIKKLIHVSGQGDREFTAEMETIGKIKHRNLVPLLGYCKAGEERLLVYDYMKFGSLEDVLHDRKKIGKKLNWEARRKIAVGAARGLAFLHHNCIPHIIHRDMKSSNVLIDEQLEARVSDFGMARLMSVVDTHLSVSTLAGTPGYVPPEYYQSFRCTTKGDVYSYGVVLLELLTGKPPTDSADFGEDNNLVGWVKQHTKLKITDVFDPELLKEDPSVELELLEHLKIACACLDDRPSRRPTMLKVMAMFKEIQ
How it was run: as §1

[11] = system: LOC_OS01G57100-cb003
How it was run: as §1

[12] = system: LOC_OS01G60330-cb001
How it was run: as §1

[13] = system: LOC_OS01G60700-cb002
How it was run: as §1

[14] = system: LOC_OS01G63280-cb003
How it was run: as §1

[15] = system: LOC_OS01G67340-cb003
How it was run: as §1

[16] = system: LOC_OS01G70970-cb002
How it was run: as §1

[17] = system: LOC_OS02G07810-cb001
How it was run: as §1

[18] = system: LOC_OS02G08530-cb003
How it was run: as §1

[19] = system: LOC_OS02G14120-cb001
How it was run: as §1

[20] = system: LOC_OS02G17970-cb001
How it was run: as §1
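Also: purified Escherichia coli-expressed rice kinase domain construct.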

Compound	thermal shift delta Tm [1] [°C]	thermal shift delta Tm [2] [°C]	thermal shift delta Tm [3] [°C]	thermal shift delta Tm [4] [°C]	thermal shift delta Tm [5] [°C]	thermal shift delta Tm [6] [°C]	thermal shift delta Tm [7] [°C]	thermal shift delta Tm [8] [°C]	thermal shift delta Tm [9] [°C]	thermal shift delta Tm [10] [°C]	thermal shift delta Tm [11] [°C]	thermal shift delta Tm [12] [°C]	thermal shift delta Tm [13] [°C]	thermal shift delta Tm [14] [°C]	thermal shift delta Tm [15] [°C]	thermal shift delta Tm [16] [°C]	thermal shift delta Tm [17] [°C]	thermal shift delta Tm [18] [°C]	thermal shift delta Tm [19] [°C]	thermal shift delta Tm [20] [°C]
Cn1c(=O)c(F)c(Nc2ccc(I)cc2F)c2c(=O)n(C[C@@H](O)CO)cnc21	0.56	-0.22	0.49	0.43	0.33	0.97	0.25	0.55	0.57	0.27	3.09	1.03	1.02	0.11	0.29	0.22	1.5	0.9	0.98	1.05
O=c1cc(N2CCOCC2)oc2c1ccc1ccccc12	-0.07	2.24	1.69	0.55	0.74	-0.09	-0.09	0.43	-0.05	0.24	-0.21	-0.04	0.19	0.17	0.3	-0.28	0.45	0.22	1.47	0.01
C=CC(=O)Nc1cccc(Sc2nc(Nc3ccc(N4CCN(C)CC4)cc3)ncc2Cl)c1	3.81	1.58	5.27	-0.1	1.89	0.88	6.99	7.06	1.43	4.22	-1.98	1.15	0.75	0.45	0.87	7.21	0.82	2.38	6.55	0.58
O=C(Nc1cccc(Nc2ncc(Br)c(NCCc3cnc[nH]3)n2)c1)N1CCCC1	5.28	2.32	0.86	0.31	4.24	3.16	7.21	4.8	1.21	11.9	1.45	12.3	0.44	0.73	2	9.39	0.15	2.7	10.6	0.3
COc1cc2ncnc(Nc3cccc(Cl)c3F)c2cc1OC(=O)N1CCN(C)C[C@H]1C	0.74	0.31	0.52	-0.2	0.07	0.37	-0.74	0.45	0.35	-0.17	1.43	1.34	0.77	0.24	0.62	0.55	0.42	0.94	0.64	0.79
COc1ccc(-c2cc3c(C)nc(N)nc3n([C@H]3CC[C@H](OCCO)CC3)c2=O)cn1	0.74	0.7	0.3	0.31	0.17	0.57	0.34	0.57	0.45	0.16	2.79	0.98	0.9	0.37	0.23	0.14	1.27	1.09	1.12	0.63
Cn1cc(/C=C2\C(=O)Nc3cccnc32)c2ccccc21	3.9	0.74	1.42	-0.51	0.68	1.44	-0.03	1.92	0.44	1.86	1.08	12.1	1.27	0.58	2.54	4.16	1.32	4.2	3.15	1.08
C=CC(=O)N1CCC(Oc2cc3c(Nc4ccc(Cl)c(Cl)c4F)ncnc3cc2OC)CC1 [Poziotinib (HM781-36B)]	0.75	0.07	0.6	-0.34	0.65	0.36	1.56	0.49	-0.16	1.24	0.31	-0.17	0.72	0.26	0.45	0.11	-0.05	1.45	1.12	0.35
COc1cc2/c(=N/c3ccc(Br)cc3F)nc[nH]c2cc1OCC1CCN(C)CC1 [Vandetanib (ZD6474)]	1.05	-0.06	0.86	-0.25	0.15	0.02	0.47	1.67	0.15	1.36	0.28	0.67	1.17	0.47	1.64	0.33	0.65	2.65	10.4	0.76
O=C(Nc1cccc(Cl)c1)Nc1ncc(CCNc2ncnc3ccsc23)s1 [SNS-314 Mesylate]	3.62	3.42	2.72	0.91	2.61	2.26	2.71	1.79	0.41	4.19	2.62	3.98	1.44	2.76	0.53	1.48	2.27	2.1	4.25	1.27
